Laboratory results as given in PubChem BioAssay (NCATS).
Results filed as inconclusive are left out. A number with no mark means an inactive call. Activity calls are given as the source filed them. Calls follow the shape of the dose curve; as a rule, active = well fitted cell-killing curve with a large enough effect; inconclusive = small, poorly fitted or top-dose-only effect, or effect the other way; inactive = flat fitted curve, though single readings scatter.

experiment: qHTS of pediatric cancer cell lines to identify multiple opportunities for drug repurposing: Confirmatory screen for control Hh wild type fibroblast cells (AID 1347121); conditions: viability qHTS; series mostly up to 45.9 µM; activity, negative = cytotoxic: at the top concentration; also: nearly all actives have a fitted effect of over 70% in size
Excerpt: Drug repurposing or repositioning has been offered as a strategy for drug development in oncology programs. This approach has special potential for childhood cancers and other rare or orphan diseases, where the expected return on new drug development has been a disincentive to pharmaceuticals.
In this project we exploit the poly-pharmacology of drugs to discover new indications via phenotypic screening of a panel of 19 well-characterized cell lines derived from solid tumors seen in children and adolescents. The goal is to identify approved drugs with previously unrecognized anticancer properties that has the potential to reveal new mechanisms and biological processes involved in carcinogenesis or drug resistance. We employed a titration-based paradigm (quantitative high-throughput screening or qHTS), where all compounds were tested at multiple concentrations for their effect on cell viability. Concentration-response curves (CRCs) were derived directly from the primary screen, and both potency and efficacy values were used to identify compounds with robust bioactivity profiles. We screened the NIH Chemical Genomics Center (NCGC) Pharmaceutical Collection (NPC) and Mechanism Interrogation Plate (MIPE) small molecule collections of approved and investigational compounds against these cell lines; and measured metabolically active cells after 48 hours of compound treatment as a proxy for cell viability.
Assay Submitter: Nathalia J. Martinez, National Center for Advancing Translational Sciences, National Institutes of Health, Rockville, MD, USA; email: natalia.martinez@nih.gov
[1] Shen, M et al. Quantitative high-throughput phenotypic screening of pediatric cancer cell lines identifies multiple opportunities for drug repurposing. Oncotarget 2017 Dec 19;9(4):4758-4772. PMID 29435139.
The cells were obtained from University of North Carolina (UNC), Pediatric Preclinical Testing Program (PPT), and Coriell Institute (CI).
qHTS cell viability assay:
Cells were assayed in growth media at a density of 500-1,000 cells/well. Five microliters of cells were dispensed into 1,536-well, white, solid-bottom, TC-treated plates (Greiner Bio One) using a multidrop dispenser and incubated at 37 degrees C, 5% CO2, under a humidified atmosphere for 5 hours. Twenty-three nanoliters of compounds and controls (neutral control DMSO or positive control bortezomib at final concentration of 2.3 µM) were subsequently transferred by Kalypsys pintool. For primary screens, the MIPE collection was tested at 11-point dilutions (final concentrations range from 0.78 nM to 46 µM) and the NPC collection at 8-point dilutions (final concentrations range from 0.59 nM to 46 µM). Compounds tested in follow-up screens were assayed at 11-point dilutions. Cells were incubated for 48 hours, followed by addition of 3 µL of CellTiter-Glo (Promega). After a 15 min incubation at room temperature, samples were analyzed for luminescence intensity using a ViewLux High-throughput CCD imager equipped with clear filters.
Potency is read from the fitted curve at half-maximal effect.

Row | Structure (SMILES) | activity, negative = cytotoxic [%] | Potency
1 | CN(C)C(=S)SSC(=S)N(C)C | 12.9 | 
2 | CCc1ccc(C2CCNCC2)cc1 | -10.7 | 
3 | CCCCCCCCC(=O)NCc1ccc(O)c(OC)c1 | 2.07 | 
4 | COC(=O)C1=CCCN(C)C1 | 3.13 | 
5 | COc1ccc(C(=O)N2CCCC2=O)cc1 | 4.25 | 
6 | O=C(O)Cc1ccccc1 | -3.83 | 
7 | COc1ccc2c(C(=O)c3ccc(Cl)cc3)c(C)n(CC(=O)O)c2c1 | 7.01 | 
8 | C[C@@H]1C[C@@H]([C@H](O)CC2CC(=O)NC(=O)C2)C(=O)[C@@H](C)C1 |  | inactive
9 | Cc1ccc([N+](=O)[O-])[c]2c1[O][Hg]2 |  | 16.5 µM (active)
10 | CC[n+]1c(-c2ccccc2)c2cc(N)ccc2c2ccc(N)cc21 |  | 9.27 µM (active)
11 | CC1Sc2c(C(=O)O)c(=O)c3cc(F)c(N4CCNCC4)cc3n21 (stereo not drawn) | 12.2 | 
12 | CN1[C@@H]2CC[C@H]1CC(OC(=O)c1cc(Cl)cc(Cl)c1)C2 (stereo partly drawn) | -8.55 | 
13 | ClC1=C(Cl)C2(Cl)C(CBr)CC1(Cl)C2(Cl)Cl (stereo not drawn) | 16.9 | 
